About 2,300 (0.64%) of roughly 360,000 compounds were called active. The entries come from a sample that favours actives as a whole. A number with no mark means an inactive call.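 Rule for the calls: active = compounds giving at least 50% protection of heart cells from peroxide-induced death in the single-dose screen, raw or plate-pattern-corrected value; inactive = the rest.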

This assay can be described thus: cardioprotection against H2O2-induced cell death, primary screen, uHTS, H9c2 cells, ATPLite luminescence (AID 588492).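 Note: 0% = DMSO wells with peroxide and 100% = DMSO wells without peroxide.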 The conditions noted are these: H9c2 cardiomyocytes, H2O2 injury protection, 2 h, at 20 µM, hits give high values.
`CCNC(=O)C1(C)CCCN1C(=O)c1ccc(N(C)C)cc1` (stereo not drawn): the protection from H2O2 cell death is 0.7%. Under `Cc1ccc(S(=O)(=O)N2CCCC2C(=O)OCc2nc3sc(C)c(C)c3c(=O)[nH]2)cc1` (stereo not drawn) stands 34.2%; under `CC(C)C1CCN(C(=O)C2CCC(=O)N(C3CCCCCC3)C2)CC1` (stereo not drawn), -2.1%; under `O=C(NCCc1ccccc1)/C(=C\c1ccc([N+](=O)[O-])cc1)NC(=O)c1ccccc1`, 16.6%. Under `COc1ccc(Cl)cc1NC(=O)CCS(=O)(=O)c1cc2c(cc1C)NC(=O)CO2` stands 54.6% (active). The value for `COC(=O)c1cc(CNC(=O)CC(C)c2ccccc2)ccc1OC` (stereo not drawn) was 9.7%. Regarding `COc1ccc(N(CC(=O)N/N=C/c2cccs2)S(=O)(=O)c2ccc(OC)c(OC)c2)cc1`, the protection from H2O2 cell death was 52.7% (active). The value for `O=c1cc(CN2CCN(S(=O)(=O)/C=C/c3ccccc3)CC2)c2ccc(O)cc2o1` was 24.9%; that for `CCOC(=O)c1ccc(NC(=O)c2nc[nH]c2C(=O)NCc2ccccc2)cc1` was 21.8%.

As to `O=C(COc1cccc2c1CCNC2=O)NC1CCCCC1`, the protection from H2O2 cell death is 56.1% (active).

Take `O=C(Nc1nnc(-c2ccccc2)o1)c1cccc(S(=O)(=O)N2CCOCC2)c1`: the protection from H2O2 cell death is 10.2%. The value for `Cc1cc(C(F)F)nn1CC(=O)NC1CCCCCC1` was -3.7%; that for `Nc1scc(-c2ccncc2)c1Cl` was -2.7%; that for `O=C(Nc1ccccc1)c1cc2ccccc2[nH]1` was 3.8%. The value for `COc1cc(OC)c(C(=O)OC(C)C(=O)Nc2cc(C(F)(F)F)ccc2Cl)cc1OC` (stereo not drawn) was -5%; that for `Cc1cc(-n2nc(C)cc2C)n2ncc(-c3ccccc3)c2n1` was 14.3%; that for `CCn1c(C(O)c2cc(OC)ccc2OC)nc2ccccc21` (stereo not drawn) was -3.6%. The value for `CCCCC(=O)Nc1ccc2c(c1)C(=O)NC2=O` was 9.9%.

With `COc1ccc(C(=O)NNC(=O)c2cc(C)[nH]n2)cc1`, the protection from H2O2 cell death is 7.7%.

As for `CCn1c(/C=N/NC(=O)c2ccc(OC)cc2)nc2ccccc21`, the protection from H2O2 cell death is 50.7% (active). The value for `COc1ccc(NC(=O)c2oc3ccc(S(=O)(=O)N4CCOCC4)cc3c2C)cc1` was 52.7% (active); that for `CCOc1cc(N2CCOCC2)c(OCC)cc1NC(=O)C1=NN(c2cccc(C)c2)C(=O)CC1` was 15.6%; that for `COc1ccc(S(=O)(=O)N2CCN(CC(=O)NCC3(N4CCOCC4)CCCCC3)CC2)cc1` was 3%. Turning to `CC(=O)c1c(C)[nH]c(C(=O)OCC(=O)Nc2sc3c(c2C#N)CCCC3)c1C`, the protection from H2O2 cell death was -12.2%.

For the compound `C/C(=N/Nc1nc(-c2ccccc2)c(CC(=O)O)s1)c1ccccc1`, the protection from H2O2 cell death was -8.5%.

For the compound `OCC1(Cc2ccccc2C(F)(F)F)CCN(Cc2cccc3cnccc23)CC1`, the protection from H2O2 cell death was -2.8%. For the compound `Clc1ccc(C2=CSC3=Nc4cccc5cccc(c45)N23)cc1`, the protection from H2O2 cell death is -4.9%. Under `COCCNC(=O)/C(C#N)=C/c1cccc(OCc2ccccc2)c1` stands 32.1%. As to `O=C(COC(=O)c1cccc(Cl)c1)NC1CCCCCCC1`, the protection from H2O2 cell death is -3.2%. As to `c1ccc(CCc2ccccn2)cc1`, the protection from H2O2 cell death is -1.9%.

In the case of `Cn1c(C(=O)N2CCC(C(N)=O)CC2)cc2c(=O)n(C)c3ccccc3c21`, the protection from H2O2 cell death was 1.2%. The value for `Cc1ccc(N/C(N)=N/c2nc(C(F)(F)F)cc(C(F)(F)F)n2)cc1` was -14.8%. In the case of `COc1cc(CO)c(C2(CO)CCCC2)cc1OC`, the protection from H2O2 cell death was 2.5%. As for `O=C(CCN1CCCCC1)Nc1ccc(F)c(F)c1`, the protection from H2O2 cell death is 0.6%.

For `CC(=O)Nc1cccc(-c2nc3ccccc3s2)c1C`, the protection from H2O2 cell death was -3.3%. Under `CS(=O)(=O)N1CCc2nc(-c3ccccc3)sc2C1` stands -1.4%. The value for `CCN1C(=O)[C@@H]2[C@@H]3CN(S(=O)(=O)c4ccccc4C)[C@@H](c4ccc(Cl)cc4)[C@@H]3C(=O)C[C@@H]2C1=O` was 8.3%. The value for `Cc1ccc(NC(=O)Cn2cccc2C2=NC(c3ccccc3)CO2)c(C)c1` (stereo not drawn) was -6.9%; that for `N#Cc1ccc(OCC(=O)Nc2nc(-c3ccccn3)cs2)cc1` was 69.2% (active). On to `Cc1cc(C)c(CN2CCN(C(=O)Cn3ccc(NC(=O)OCc4ccccc4)nc3=O)CC2)c(C)c1`, for which the protection from H2O2 cell death was -25%.

For the compound `CCOc1ccc(NC(=O)[C@H](C)NC(=O)C2CC(=O)N(c3ccc(OC)cc3)C2)cc1` (stereo partly drawn), the protection from H2O2 cell death was -1.8%.

Turning to `CC(=O)c1cccc(-c2cnc3c(NC=O)cc(-c4ccc(N5CCN(C)CC5)cc4)cn23)c1`, the protection from H2O2 cell death is 0.9%. Under `Cc1ccc(S(=O)(=O)N(C)CC(=O)OCC(=O)Nc2ccccc2)cc1` stands -0.1%; under `COc1ccc(NC(=O)CN(C)C(=O)CC2CCCCC2)cc1`, 0.1%. Under `Cc1ccc(NC(=O)C2CC2c2ccccc2)cc1` (stereo not drawn) stands -6.9%; under `CC(=O)NC(c1cccs1)c1cc(Br)c2cccnc2c1O` (stereo not drawn), 43.4%; under `O=C(Nc1cccc(-c2nc3ccccc3[nH]2)c1)c1ccc(C(=O)Nc2cccc(-c3nc4ccccc4[nH]3)c2)cc1`, 49.1% (active). Turning to `CCCCCN(C(=O)NC(=O)Nc1ccccc1C)S(C)(=O)=O`, the protection from H2O2 cell death is -4.1%.

Consider `O=C(N/N=C/c1cc([N+](=O)[O-])ccc1O)/C(=C\c1cccs1)NC(=O)c1ccccc1`, for which the protection from H2O2 cell death was 54.9% (active).

As to `O=C(CCS(=O)(=O)Cc1ccccc1)Nc1ccc2c(c1)OCCO2`, the protection from H2O2 cell death was 0.6%.

`COc1cc(Br)cc(/C=N/c2ncn[nH]2)c1O`: the protection from H2O2 cell death is 88.7% (active). On to `Cc1ccccc1NC(=O)CSC1=NCCN1`, for which the protection from H2O2 cell death was -2%. On to `COc1cccc(/C=C(/CC(=O)Nc2ccc(N3CCOCC3)cc2)c2nc3ccccc3s2)c1`, for which the protection from H2O2 cell death was -4.6%. In the case of `O=C(N/N=C/c1cc(Cl)cc([N+](=O)[O-])c1O)C(O)(c1ccccc1)c1ccccc1`, the protection from H2O2 cell death was 56.6% (active). The value for `CC1(C(=O)OCC(=O)Nc2ncc(Cl)cc2Cl)CC1(Cl)Cl` (stereo not drawn) was -1.6%.

Take `CCOC12CC(C)(C)CC(C)(CC3=C1C(=O)CC(C)(C)C3)C2` (stereo not drawn): the protection from H2O2 cell death is -0.9%. The value for `Cc1ccc(C)c(NC(=O)COC(=O)c2nn(C)c(=O)c3ccccc23)c1` was 7%; that for `CC1(C(=O)NS(=O)(=O)Cc2cccc(Cl)c2)CCN1C(=O)Cc1ccccc1` (stereo not drawn) was -2.8%.

Turning to `O=C(COC(=O)c1cccc(Br)c1)Nc1cccc2c1C(=O)c1ccccc1C2=O`, the protection from H2O2 cell death was -6.9%. Under `Cc1ccc([N+](=O)[O-])c(OCCCNCC(C)O)c1` (stereo not drawn) stands 0.6%. The value for `O=C(c1ccccc1)N1CCN(C(=O)c2cc3nc(-c4ccccc4)cc(C(F)(F)F)n3n2)CC1` was 11.3%. In the case of `[2H]C(CCOS(N)(=O)=O)c1ccccc1` (stereo not drawn), the protection from H2O2 cell death was 3%. The value for `N#Cc1ccsc1NC(=O)CN1CCN(S(=O)(=O)c2cc(Cl)ccc2Cl)CC1` was 8.3%; that for `COc1ccc(OC)c(Nc2nc(-c3ccc(O)c(O)c3)cs2)c1` was 52% (active); that for `CC(C)(C)c1ccc(NC(=O)COC(=O)CCc2nc3ccccc3c(=O)[nH]2)cc1` was 36.5%. The value for `O=C(NCc1cccs1)C(=O)NCC1OCCCN1S(=O)(=O)c1ccc(F)cc1` (stereo not drawn) was 6%; that for `N#Cc1ncc(C(F)(F)F)cc1Oc1cccnc1` was -0.3%; that for `NC(=NC(=O)c1ccccc1)C1=C(O)CCC1=O` was -0.2%.

For `CN1CCNC(=O)C1CC(=O)N1CC=C(c2ccc(F)cc2)CC1` (stereo not drawn), the protection from H2O2 cell death is -0.1%. Under `COc1cc(-c2nnc(NC(=O)C3=COCCO3)o2)cc(OC)c1OC` stands -5.7%; under `COC(=O)C1=C(C)NC(=O)/C1=C/c1ccc(CNS(=O)(=O)c2ccc(C)cc2)o1`, 2.9%; under `COc1cc(-c2nnc(NC(=O)CS(=O)(=O)c3ccc(Cl)cc3)o2)cc(OC)c1OC`, 6.5%. The value for `CCSc1nnc(SCC(=O)NNC(=O)c2ccccc2F)s1` was -2.9%. The value for `CCOC(=O)c1cc(-c2nnc(-c3cc(OC)c(OC)c(OC)c3)o2)c(C)nc1C` was 119% (active); that for `O=C(OCc1cn([C@H]2C[C@H](c3ccccc3)N(C(=O)c3cccs3)C[C@@H]2O)nn1)c1ccccc1` was -0.9%; that for `CCc1cccc(CC)c1N1C(=O)CC(Sc2ccccc2N)C1=O` (stereo not drawn) was -0.9%. With `COc1ccc(S(=O)(=O)N2CCN(c3cnccn3)CC2)cc1`, the protection from H2O2 cell death is -1.4%. In the case of `Cc1nc(N2CCN(c3ccccn3)CC2)c2c(C)c(C(=O)Nc3ccc(F)cc3)sc2n1`, the protection from H2O2 cell death is 71.4% (active). As to `CC(=O)Nc1cccc(-c2cc(NC(C)=O)c3ncc(-c4ccccc4)n3c2)c1`, the protection from H2O2 cell death is 57.6% (active). As for `Nc1c(N(CCO)C(=O)C2CCCCC2)c(=O)[nH]c(=O)n1Cc1ccccc1`, the protection from H2O2 cell death is -1.8%. The value for `O=C(COC(=O)Cn1cnc2ccccc21)Nc1cccc2c1C(=O)c1ccccc1C2=O` was 59.5% (active); that for `Cc1ccc(C(=O)N/C(=C/c2ccc(-c3cccc([N+](=O)[O-])c3)o2)C(=O)NCCCN(C)C)cc1` was -22.6%; that for `CC(NC(=O)c1ccco1)C(=O)Nc1nc(-c2ccccn2)cs1` (stereo not drawn) was 10.4%.

Consider `Cc1ccc(OCCOCCOc2ccc(Br)cc2/C=N\NC(=O)c2ccncc2)cc1`, for which the protection from H2O2 cell death is 6.5%.

With `CCN(CC)c1ccc(C(=O)NNC(=O)CCc2nc3ccccc3c(=O)[nH]2)cc1`, the protection from H2O2 cell death was 56.2% (active). The value for `O=C(CSc1cccc2cccnc12)N/N=C/c1cccnc1` was -2.6%; that for `COc1ccc(CCNC(=O)CCn2c(=O)c3ccccc3n(CC(=O)NCC3CCCO3)c2=O)cc1OC` (stereo not drawn) was 7.8%.

As to `c1ccc(-c2cn3c(n2)CCc2ccc4cccnc4c2-3)cc1`, the protection from H2O2 cell death was 61.6% (active).

As to `Cn1c(C(=O)NCCN2CCc3ccccc3C2)cc2c(=O)[nH]c3ccccc3c21`, the protection from H2O2 cell death was 19.2%.

With `CCOc1ccc(OCC)c(NC(=O)CSc2nnc(Cn3cnc4ccccc43)n2C)c1`, the protection from H2O2 cell death is -3.2%. Turning to `Cc1nc(N2CCN(c3ccccn3)CC2)c2c(C)c(C(=O)Nc3ccc(F)c(Cl)c3)sc2n1`, the protection from H2O2 cell death was 31.9%. Turning to `O=C(CN(c1ccc2c(c1)OCCO2)S(=O)(=O)c1ccccc1)Nc1ccc2c(c1)OCO2`, the protection from H2O2 cell death is 79.8% (active). The value for `COc1cc(/C=N/NC(=O)c2cccnc2)ccc1OC(=O)c1cccc(Br)c1` was 27.2%.

For the origin of these results see PubChem BioAssay AID588492 (Sanford-Burnham Center for Chemical Genomics, 2011).
